Test results published in publication PMC7862700, “An all-to-all approach to the identification of sequence-specific readers for epigenetic DNA modifications on cytosine”.

Tests used:
Experiment in all cases: DAPPL (digital affinity profiling via proximity ligation, sequencing); 10 mM Tris-HCl pH 7.5, 50 mM NaCl, 1 mM DTT, 4% glycerol, room temperature, 30 min; GST-TFs on glutathione beads, 16-mer random dsDNA library, 0.1% formaldehyde crosslink after washing; high values mean tight binding
Settings in all cases: protein: recombinant; tags: N-terminal GST; dsDNA, one strand shown
FLI1 = biological target: T1, FLI1 (Homo sapiens, UniProt Q01543 1-452)
T1 sequence: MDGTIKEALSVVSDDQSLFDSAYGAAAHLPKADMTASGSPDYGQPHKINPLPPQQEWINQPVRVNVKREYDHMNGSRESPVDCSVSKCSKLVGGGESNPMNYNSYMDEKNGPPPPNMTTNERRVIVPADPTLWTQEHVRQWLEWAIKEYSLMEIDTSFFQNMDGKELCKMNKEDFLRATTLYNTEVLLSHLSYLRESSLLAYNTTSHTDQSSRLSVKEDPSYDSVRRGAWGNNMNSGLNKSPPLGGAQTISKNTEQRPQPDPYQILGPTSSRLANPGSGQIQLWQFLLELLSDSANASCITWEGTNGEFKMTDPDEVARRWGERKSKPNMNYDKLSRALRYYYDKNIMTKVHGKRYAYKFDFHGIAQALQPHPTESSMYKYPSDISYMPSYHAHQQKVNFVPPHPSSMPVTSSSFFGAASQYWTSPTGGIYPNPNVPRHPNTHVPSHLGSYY
How it was run: (§1)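 Human transcription factors carrying a GST fusion were produced in yeast, bound to glutathione beads, tagged with DNA barcodes and pooled together with a tag-only sample. Each pool was held with 200 nmole of a random double-stranded 16-mer DNA library in Tris/NaCl/DTT/glycerol buffer for 30 min at room temperature, then washed, crosslinked in 0.1% formaldehyde, proximity-ligated with BsaI/T4 ligase (1 h, 37 °C), PCR-amplified and sequenced on an Illumina NextSeq500. Binding signal is the read frequency of each hexamer for a given factor divided by its frequency in the tag-only sample.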

ELK1 = biological target: T2, ELK1 (Homo sapiens, UniProt P19419 1-428)
T2 sequence: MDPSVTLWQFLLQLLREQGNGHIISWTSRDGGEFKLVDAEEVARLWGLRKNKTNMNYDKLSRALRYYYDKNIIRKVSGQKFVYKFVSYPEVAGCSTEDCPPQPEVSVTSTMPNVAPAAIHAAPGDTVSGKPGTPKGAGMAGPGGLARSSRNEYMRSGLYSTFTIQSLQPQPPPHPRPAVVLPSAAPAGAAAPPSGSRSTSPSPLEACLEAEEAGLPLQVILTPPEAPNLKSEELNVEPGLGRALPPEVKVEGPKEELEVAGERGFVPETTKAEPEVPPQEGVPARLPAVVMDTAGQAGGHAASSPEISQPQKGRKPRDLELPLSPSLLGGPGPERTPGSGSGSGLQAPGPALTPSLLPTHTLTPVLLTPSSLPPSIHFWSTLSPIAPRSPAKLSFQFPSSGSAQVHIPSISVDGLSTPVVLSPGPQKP
How it was run: as §1

GABPA = biological target: T3, GABPA (Homo sapiens, UniProt Q06546 1-454)
T3 sequence: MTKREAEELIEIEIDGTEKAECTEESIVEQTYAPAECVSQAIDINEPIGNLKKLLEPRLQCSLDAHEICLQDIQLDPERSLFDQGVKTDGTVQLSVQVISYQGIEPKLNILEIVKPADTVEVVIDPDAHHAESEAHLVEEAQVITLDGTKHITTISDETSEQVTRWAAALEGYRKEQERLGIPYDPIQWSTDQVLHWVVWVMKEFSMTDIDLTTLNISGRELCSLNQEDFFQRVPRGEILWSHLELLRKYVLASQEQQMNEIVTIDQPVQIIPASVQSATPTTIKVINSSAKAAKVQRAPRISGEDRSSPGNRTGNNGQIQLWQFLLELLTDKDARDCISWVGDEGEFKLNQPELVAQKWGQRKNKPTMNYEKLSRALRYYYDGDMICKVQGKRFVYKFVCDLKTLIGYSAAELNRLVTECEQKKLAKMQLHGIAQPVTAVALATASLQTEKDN
How it was run: as §1

ERG = biological target: T4, ERG (Homo sapiens, UniProt P11308 1-479)
T4 sequence: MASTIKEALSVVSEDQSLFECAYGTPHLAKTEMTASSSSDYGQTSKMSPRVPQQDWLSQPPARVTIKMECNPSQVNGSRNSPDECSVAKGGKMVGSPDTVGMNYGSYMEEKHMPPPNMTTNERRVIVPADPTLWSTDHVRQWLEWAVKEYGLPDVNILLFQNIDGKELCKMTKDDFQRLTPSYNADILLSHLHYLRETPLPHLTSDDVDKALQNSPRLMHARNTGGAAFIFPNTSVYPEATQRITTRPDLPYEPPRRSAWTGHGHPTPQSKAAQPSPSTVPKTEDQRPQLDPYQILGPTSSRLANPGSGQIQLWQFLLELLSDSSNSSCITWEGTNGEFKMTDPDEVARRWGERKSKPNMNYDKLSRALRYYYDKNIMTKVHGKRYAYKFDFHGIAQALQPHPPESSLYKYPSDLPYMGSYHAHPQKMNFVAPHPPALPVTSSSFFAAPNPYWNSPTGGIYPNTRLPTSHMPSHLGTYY
How it was run: as §1

ELF1 = ELF1 (Homo sapiens, UniProt P32519 1-619)
ELF1, sequence (P32519 whole entry): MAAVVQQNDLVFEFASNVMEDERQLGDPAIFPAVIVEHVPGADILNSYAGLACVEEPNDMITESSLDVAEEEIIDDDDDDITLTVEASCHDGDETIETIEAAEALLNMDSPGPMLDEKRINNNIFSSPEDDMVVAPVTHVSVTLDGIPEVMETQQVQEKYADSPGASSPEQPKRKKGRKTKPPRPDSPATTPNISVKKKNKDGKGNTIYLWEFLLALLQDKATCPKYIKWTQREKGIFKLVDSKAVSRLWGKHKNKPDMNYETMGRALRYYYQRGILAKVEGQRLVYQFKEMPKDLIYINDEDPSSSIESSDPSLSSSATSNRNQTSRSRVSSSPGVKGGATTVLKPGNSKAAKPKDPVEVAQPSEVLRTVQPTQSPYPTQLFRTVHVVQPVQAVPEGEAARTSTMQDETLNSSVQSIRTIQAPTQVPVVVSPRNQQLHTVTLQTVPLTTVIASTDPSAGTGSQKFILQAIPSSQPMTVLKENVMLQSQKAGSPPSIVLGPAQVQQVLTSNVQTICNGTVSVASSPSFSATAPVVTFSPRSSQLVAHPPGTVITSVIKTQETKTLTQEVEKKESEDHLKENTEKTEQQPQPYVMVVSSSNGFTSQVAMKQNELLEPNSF
How it was run: as §1

EHF = biological target: T5, EHF (Homo sapiens, UniProt Q9NZC4 1-300)
T5 sequence: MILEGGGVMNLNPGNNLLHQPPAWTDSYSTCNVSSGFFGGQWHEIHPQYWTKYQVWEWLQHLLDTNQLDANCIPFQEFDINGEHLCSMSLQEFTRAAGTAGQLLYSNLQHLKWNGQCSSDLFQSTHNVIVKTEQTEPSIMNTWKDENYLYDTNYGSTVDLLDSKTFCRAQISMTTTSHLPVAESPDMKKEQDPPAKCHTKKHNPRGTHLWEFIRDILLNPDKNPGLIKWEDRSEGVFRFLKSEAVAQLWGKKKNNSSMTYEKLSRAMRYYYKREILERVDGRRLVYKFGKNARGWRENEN
How it was run: as §1

SPI1 = SPI1 (Homo sapiens, UniProt P17947 1-270)
How it was run: as §1

SPIB = SPIB (Homo sapiens, UniProt Q01892 1-262)
SPIB, sequence (Q01892 whole entry): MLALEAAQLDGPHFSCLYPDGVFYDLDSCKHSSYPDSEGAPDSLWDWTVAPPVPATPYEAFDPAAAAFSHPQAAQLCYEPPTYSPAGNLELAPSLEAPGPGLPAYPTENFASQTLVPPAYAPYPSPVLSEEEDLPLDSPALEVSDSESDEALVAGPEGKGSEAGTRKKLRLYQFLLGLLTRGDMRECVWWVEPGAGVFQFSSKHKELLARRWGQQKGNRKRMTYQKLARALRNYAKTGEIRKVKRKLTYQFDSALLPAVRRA
How it was run: as §1

ELK3 = biological target: T6, ELK3 (Homo sapiens, UniProt P41970 1-407)
T6 sequence: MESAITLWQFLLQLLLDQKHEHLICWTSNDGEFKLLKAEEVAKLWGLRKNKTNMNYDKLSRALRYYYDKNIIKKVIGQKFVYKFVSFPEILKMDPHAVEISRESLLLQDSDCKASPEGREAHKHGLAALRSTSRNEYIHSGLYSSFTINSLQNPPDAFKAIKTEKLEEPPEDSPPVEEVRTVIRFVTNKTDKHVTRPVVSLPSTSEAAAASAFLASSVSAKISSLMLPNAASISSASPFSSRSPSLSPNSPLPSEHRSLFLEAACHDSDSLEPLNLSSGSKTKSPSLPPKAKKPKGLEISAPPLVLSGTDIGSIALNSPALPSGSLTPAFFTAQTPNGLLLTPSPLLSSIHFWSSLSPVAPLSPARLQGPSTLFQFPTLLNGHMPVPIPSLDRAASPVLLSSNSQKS
How it was run: as §1

| Sequence | binding signal (FLI1) | binding signal (ELK1) | binding signal (GABPA) | binding signal (ERG) | binding signal (ELF1) | binding signal (EHF) | binding signal (SPI1) | binding signal (SPIB) | binding signal (ELK3) |
| --- | --- | --- | --- | --- | --- | --- | --- | --- | --- |
| TGTCTA | 1.2 fold enrichment (6-mer frequency, TF over GST control) | 1.15 fold enrichment (6-mer frequency, TF over GST control) | 1.12 fold enrichment (6-mer frequency, TF over GST control) | 1.17 fold enrichment (6-mer frequency, TF over GST control) | 1.15 fold enrichment (6-mer frequency, TF over GST control) | 1.12 fold enrichment (6-mer frequency, TF over GST control) | 1.09 fold enrichment (6-mer frequency, TF over GST control) | 1.02 fold enrichment (6-mer frequency, TF over GST control) | 1.36 fold enrichment (6-mer frequency, TF over GST control) |
| AACAGC | 1.1 fold enrichment (6-mer frequency, TF over GST control) | 1.1 fold enrichment (6-mer frequency, TF over GST control) | 1.17 fold enrichment (6-mer frequency, TF over GST control) | 1.13 fold enrichment (6-mer frequency, TF over GST control) | 1.12 fold enrichment (6-mer frequency, TF over GST control) | 1.16 fold enrichment (6-mer frequency, TF over GST control) | 1.11 fold enrichment (6-mer frequency, TF over GST control) | 1.13 fold enrichment (6-mer frequency, TF over GST control) | 1.17 fold enrichment (6-mer frequency, TF over GST control) |
| AACGAC | 1.14 fold enrichment (6-mer frequency, TF over GST control) | 1.19 fold enrichment (6-mer frequency, TF over GST control) | 1.18 fold enrichment (6-mer frequency, TF over GST control) | 1.14 fold enrichment (6-mer frequency, TF over GST control) | 1.09 fold enrichment (6-mer frequency, TF over GST control) | 1.1 fold enrichment (6-mer frequency, TF over GST control) | 1.12 fold enrichment (6-mer frequency, TF over GST control) | 1.04 fold enrichment (6-mer frequency, TF over GST control) | 1.06 fold enrichment (6-mer frequency, TF over GST control) |
| GCGCTC | 1.26 fold enrichment (6-mer frequency, TF over GST control) | 1.2 fold enrichment (6-mer frequency, TF over GST control) | 1.16 fold enrichment (6-mer frequency, TF over GST control) | 1.15 fold enrichment (6-mer frequency, TF over GST control) | 1.12 fold enrichment (6-mer frequency, TF over GST control) | 1.09 fold enrichment (6-mer frequency, TF over GST control) | 1.13 fold enrichment (6-mer frequency, TF over GST control) | 1.18 fold enrichment (6-mer frequency, TF over GST control) | 1.15 fold enrichment (6-mer frequency, TF over GST control) |
| ACAGGA | 1.15 fold enrichment (6-mer frequency, TF over GST control) | 1.08 fold enrichment (6-mer frequency, TF over GST control) | 1.13 fold enrichment (6-mer frequency, TF over GST control) | 1.22 fold enrichment (6-mer frequency, TF over GST control) | 1.04 fold enrichment (6-mer frequency, TF over GST control) | 1.12 fold enrichment (6-mer frequency, TF over GST control) | 1.34 fold enrichment (6-mer frequency, TF over GST control) | 1.22 fold enrichment (6-mer frequency, TF over GST control) | 1.04 fold enrichment (6-mer frequency, TF over GST control) |
| GTATTC | 1.33 fold enrichment (6-mer frequency, TF over GST control) | 1.17 fold enrichment (6-mer frequency, TF over GST control) | 1.26 fold enrichment (6-mer frequency, TF over GST control) | 1.19 fold enrichment (6-mer frequency, TF over GST control) | 1.22 fold enrichment (6-mer frequency, TF over GST control) | 1.27 fold enrichment (6-mer frequency, TF over GST control) | 1.31 fold enrichment (6-mer frequency, TF over GST control) | 1.25 fold enrichment (6-mer frequency, TF over GST control) | 1.3 fold enrichment (6-mer frequency, TF over GST control) |
| TCTCGC | 1.82 fold enrichment (6-mer frequency, TF over GST control) | 1.75 fold enrichment (6-mer frequency, TF over GST control) | 1.88 fold enrichment (6-mer frequency, TF over GST control) | 1.72 fold enrichment (6-mer frequency, TF over GST control) | 1.77 fold enrichment (6-mer frequency, TF over GST control) | 1.65 fold enrichment (6-mer frequency, TF over GST control) | 1.69 fold enrichment (6-mer frequency, TF over GST control) | 1.64 fold enrichment (6-mer frequency, TF over GST control) | 1.72 fold enrichment (6-mer frequency, TF over GST control) |
| CACCCC | 1.2 fold enrichment (6-mer frequency, TF over GST control) | 1.3 fold enrichment (6-mer frequency, TF over GST control) | 1.35 fold enrichment (6-mer frequency, TF over GST control) | 1.22 fold enrichment (6-mer frequency, TF over GST control) | 1.28 fold enrichment (6-mer frequency, TF over GST control) | 1.19 fold enrichment (6-mer frequency, TF over GST control) | 1.24 fold enrichment (6-mer frequency, TF over GST control) | 1.32 fold enrichment (6-mer frequency, TF over GST control) | 1.31 fold enrichment (6-mer frequency, TF over GST control) |
